Measured values: ChEMBL document CHEMBL3988442, “University of Dundee, Small-Polar-MMV Screening Library” (2021)
For part of these data: Results with a measured potency or affinity are listed apart.

How the values were obtained:
Design in all cases: scale not given: direction of the effect not stated beside the values
[1] = target: Protein translocase subunit SecA (Escherichia coli (strain K12)) (UniProt P10408); assay: Assay to Identify E. coli SecA ATPase Inhibitors; format: functional; conditions: 30 µM
[2] = target: T1, Ubiquitin-activating enzyme e1, putative (Leishmania donovani (strain BPK282A1)) (UniProt E9BSI1); assay: Leishmania donovani Ubiquitin Activating Enzyme (LdE1); format: functional; conditions: 30 µM
T1 sequence (whole entry): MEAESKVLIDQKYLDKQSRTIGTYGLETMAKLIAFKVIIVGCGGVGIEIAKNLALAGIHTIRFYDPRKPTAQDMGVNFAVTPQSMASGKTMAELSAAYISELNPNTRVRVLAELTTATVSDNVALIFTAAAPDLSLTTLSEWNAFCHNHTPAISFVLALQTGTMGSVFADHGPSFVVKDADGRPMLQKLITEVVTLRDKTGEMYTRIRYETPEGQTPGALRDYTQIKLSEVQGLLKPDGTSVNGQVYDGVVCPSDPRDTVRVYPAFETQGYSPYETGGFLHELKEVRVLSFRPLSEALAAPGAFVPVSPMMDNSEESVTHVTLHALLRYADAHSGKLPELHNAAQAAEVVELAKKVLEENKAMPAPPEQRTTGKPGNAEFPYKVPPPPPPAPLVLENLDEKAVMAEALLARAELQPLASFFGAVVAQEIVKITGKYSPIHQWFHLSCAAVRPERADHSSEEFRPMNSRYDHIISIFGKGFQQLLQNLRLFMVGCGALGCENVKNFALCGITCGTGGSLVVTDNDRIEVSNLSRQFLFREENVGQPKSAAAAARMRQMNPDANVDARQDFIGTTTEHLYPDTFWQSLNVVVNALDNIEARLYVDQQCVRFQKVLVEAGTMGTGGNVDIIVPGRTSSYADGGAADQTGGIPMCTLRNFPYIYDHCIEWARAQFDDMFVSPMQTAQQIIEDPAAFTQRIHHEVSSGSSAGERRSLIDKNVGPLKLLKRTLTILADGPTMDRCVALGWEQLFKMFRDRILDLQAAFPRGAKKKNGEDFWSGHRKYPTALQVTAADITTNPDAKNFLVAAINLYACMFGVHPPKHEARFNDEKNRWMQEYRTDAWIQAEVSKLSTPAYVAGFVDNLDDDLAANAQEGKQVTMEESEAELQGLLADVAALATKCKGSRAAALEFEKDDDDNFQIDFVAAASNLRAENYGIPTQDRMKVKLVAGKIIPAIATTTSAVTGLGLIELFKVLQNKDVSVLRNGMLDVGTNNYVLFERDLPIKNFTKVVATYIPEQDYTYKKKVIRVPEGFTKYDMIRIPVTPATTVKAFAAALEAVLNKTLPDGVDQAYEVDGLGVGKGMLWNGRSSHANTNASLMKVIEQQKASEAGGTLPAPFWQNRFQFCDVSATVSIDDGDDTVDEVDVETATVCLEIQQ

[3] = target: T2, Aspartate--tRNA(Asp/Asn) ligase (Mycobacterium tuberculosis (strain ATCC 25618 / H37Rv)) (UniProt P9WFW3); assay: Assay for Asp RNA synthetase-1 from Mycobacterium tuberculosis; format: functional; conditions: 30 µM; also: in the data most compounds retested in dose-response had high values
T2 sequence (whole entry): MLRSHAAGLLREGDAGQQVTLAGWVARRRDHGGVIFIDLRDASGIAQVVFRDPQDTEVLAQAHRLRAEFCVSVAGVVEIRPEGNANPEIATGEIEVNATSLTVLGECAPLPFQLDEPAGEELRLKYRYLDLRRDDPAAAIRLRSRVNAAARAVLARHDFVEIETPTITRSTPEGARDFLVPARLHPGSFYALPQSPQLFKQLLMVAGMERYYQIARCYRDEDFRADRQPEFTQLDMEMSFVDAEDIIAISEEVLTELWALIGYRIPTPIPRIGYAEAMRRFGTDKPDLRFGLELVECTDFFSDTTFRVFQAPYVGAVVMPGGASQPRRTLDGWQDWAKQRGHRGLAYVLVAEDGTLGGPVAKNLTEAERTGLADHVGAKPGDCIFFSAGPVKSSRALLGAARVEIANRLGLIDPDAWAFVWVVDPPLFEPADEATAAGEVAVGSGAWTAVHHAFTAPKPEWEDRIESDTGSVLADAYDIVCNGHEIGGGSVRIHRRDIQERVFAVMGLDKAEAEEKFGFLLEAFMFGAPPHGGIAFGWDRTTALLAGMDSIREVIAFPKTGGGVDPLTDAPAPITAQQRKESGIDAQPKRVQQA

[4] = target: AMP-activated protein kinase, AMPK (Homo sapiens) (UniProt P54646+O43741+P54619+Q9UGJ0+Q9Y478+Q13131+Q9UGI9); assay: AMP-dependent Kinase enzyme assay. An in vitro enzyme assay that detects ADP turnover that is directly proportional to AMPK activity. This uses naive AMPK that is activated during the assay with MK-8722; format: functional; conditions: 30 µM
[5] = target: Sialic acid-binding Ig-like lectin 9 (Homo sapiens) (UniProt Q9Y336); assay: Hs-Siglec9 ALPHAscreen SOP 20170721; conditions: 10 µM
[6] = test system: Trypanosoma cruzi; assay: Trypanosoma cruzi phosphomannomutase and mannose-1-phosphate guanylyltransferase assay; format: functional; conditions: 10 µM
[7] = target: T3, Arginase-2, mitochondrial (Homo sapiens) (UniProt P78540); assay: in vitro enzyme assay to detect the production of urea directly proportional to the activity of Arginase II; format: functional; conditions: 33.3 µM; also: in the data most compounds retested in dose-response had high values
T3 sequence (whole entry): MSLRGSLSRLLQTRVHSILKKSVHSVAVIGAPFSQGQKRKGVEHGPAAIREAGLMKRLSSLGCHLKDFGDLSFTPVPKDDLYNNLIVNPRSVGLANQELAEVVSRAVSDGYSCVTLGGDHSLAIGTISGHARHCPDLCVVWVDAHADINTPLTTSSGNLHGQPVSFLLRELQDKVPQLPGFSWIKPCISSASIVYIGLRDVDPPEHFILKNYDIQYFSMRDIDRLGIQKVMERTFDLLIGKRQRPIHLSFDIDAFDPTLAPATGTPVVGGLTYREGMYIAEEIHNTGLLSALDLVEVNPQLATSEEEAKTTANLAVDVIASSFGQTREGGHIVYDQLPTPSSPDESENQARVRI

[8] = target: T4, Proteasome subunit beta (Trypanosoma cruzi) (UniProt O96673); assay: Trypanosoma cruzi proteasome chymotrypsin-like activity (TcProtChymo) assay.; also: in the data most compounds retested in dose-response had high values; format: functional; conditions: 9.37 µM
T4 sequence (whole entry): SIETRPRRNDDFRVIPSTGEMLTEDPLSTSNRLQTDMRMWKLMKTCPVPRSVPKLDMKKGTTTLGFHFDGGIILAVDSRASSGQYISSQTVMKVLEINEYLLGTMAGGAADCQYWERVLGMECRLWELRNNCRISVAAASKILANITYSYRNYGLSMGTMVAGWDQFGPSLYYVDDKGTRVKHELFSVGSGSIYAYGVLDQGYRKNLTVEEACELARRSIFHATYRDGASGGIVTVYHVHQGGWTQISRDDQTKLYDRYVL

[9] = species on record: Homo sapiens; assay: To identify inhibition of the IFN signalling (Jak-Stat) pathway via expression of an eGFP reporter gene under the control of an IFN-stimulated response element (ISRE) containing MxA promoter.; format: functional; conditions: 30 µM
[10] = target: Shiga toxin 2 (Escherichia coli O157:H7) (UniProt P09385+P09386); assay: E. coli 0.157:H7 Shiga Toxin SOP - stx2 screening assay; format: functional; conditions: 30 µM
[11] = target: T5, Tyrosyl-tRNA synthetase, putative (Trypanosoma cruzi (strain CL Brener)) (UniProt Q4DSP6); assay: Trypanosoma cruzi tyrosyl tRNA synthetase (TcYRS) _High Tyrosine SOP; format: functional; conditions: 30 µM; also: in the data most compounds retested in dose-response had high values
T5 sequence (whole entry): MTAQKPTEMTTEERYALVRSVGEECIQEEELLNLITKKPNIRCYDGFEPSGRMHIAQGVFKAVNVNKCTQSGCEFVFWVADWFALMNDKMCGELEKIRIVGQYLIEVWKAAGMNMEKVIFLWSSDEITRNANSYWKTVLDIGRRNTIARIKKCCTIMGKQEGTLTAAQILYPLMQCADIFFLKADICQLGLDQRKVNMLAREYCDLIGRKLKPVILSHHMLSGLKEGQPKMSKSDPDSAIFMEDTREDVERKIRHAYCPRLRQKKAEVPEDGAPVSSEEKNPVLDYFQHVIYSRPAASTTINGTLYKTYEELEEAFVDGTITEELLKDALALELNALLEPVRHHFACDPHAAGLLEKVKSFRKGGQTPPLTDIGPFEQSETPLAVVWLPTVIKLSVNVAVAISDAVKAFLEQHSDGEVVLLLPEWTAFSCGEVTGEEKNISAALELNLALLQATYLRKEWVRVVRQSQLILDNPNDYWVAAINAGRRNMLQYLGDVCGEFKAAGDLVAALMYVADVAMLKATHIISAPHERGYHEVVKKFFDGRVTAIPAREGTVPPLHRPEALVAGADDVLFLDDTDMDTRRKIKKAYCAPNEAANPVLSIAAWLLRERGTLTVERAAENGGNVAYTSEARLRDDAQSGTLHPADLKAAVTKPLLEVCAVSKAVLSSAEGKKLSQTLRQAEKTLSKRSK

[12] = target: T5, Tyrosyl-tRNA synthetase, putative (Trypanosoma cruzi (strain CL Brener)); assay: Trypanosoma cruzi tyrosyl tRNA synthetase (TcYRS) SOP; format: functional; conditions: 30 µM
[13] = target: Chromo domain-containing protein 1 (Saccharomyces cerevisiae (strain ATCC 204508 / S288c) (Baker's yeast)) (UniProt P32657); assay: ScCHD-1 Enzyme Inhibition Assay; format: functional; conditions: 30 µM; also: in the data most compounds retested in dose-response had high values
Sequence of Chromo domain-containing protein 1 (Saccharomyces cerevisiae (strain ATCC 204508 / S288c) (Baker's yeast)) (P32657 whole entry, the tested form may be a part): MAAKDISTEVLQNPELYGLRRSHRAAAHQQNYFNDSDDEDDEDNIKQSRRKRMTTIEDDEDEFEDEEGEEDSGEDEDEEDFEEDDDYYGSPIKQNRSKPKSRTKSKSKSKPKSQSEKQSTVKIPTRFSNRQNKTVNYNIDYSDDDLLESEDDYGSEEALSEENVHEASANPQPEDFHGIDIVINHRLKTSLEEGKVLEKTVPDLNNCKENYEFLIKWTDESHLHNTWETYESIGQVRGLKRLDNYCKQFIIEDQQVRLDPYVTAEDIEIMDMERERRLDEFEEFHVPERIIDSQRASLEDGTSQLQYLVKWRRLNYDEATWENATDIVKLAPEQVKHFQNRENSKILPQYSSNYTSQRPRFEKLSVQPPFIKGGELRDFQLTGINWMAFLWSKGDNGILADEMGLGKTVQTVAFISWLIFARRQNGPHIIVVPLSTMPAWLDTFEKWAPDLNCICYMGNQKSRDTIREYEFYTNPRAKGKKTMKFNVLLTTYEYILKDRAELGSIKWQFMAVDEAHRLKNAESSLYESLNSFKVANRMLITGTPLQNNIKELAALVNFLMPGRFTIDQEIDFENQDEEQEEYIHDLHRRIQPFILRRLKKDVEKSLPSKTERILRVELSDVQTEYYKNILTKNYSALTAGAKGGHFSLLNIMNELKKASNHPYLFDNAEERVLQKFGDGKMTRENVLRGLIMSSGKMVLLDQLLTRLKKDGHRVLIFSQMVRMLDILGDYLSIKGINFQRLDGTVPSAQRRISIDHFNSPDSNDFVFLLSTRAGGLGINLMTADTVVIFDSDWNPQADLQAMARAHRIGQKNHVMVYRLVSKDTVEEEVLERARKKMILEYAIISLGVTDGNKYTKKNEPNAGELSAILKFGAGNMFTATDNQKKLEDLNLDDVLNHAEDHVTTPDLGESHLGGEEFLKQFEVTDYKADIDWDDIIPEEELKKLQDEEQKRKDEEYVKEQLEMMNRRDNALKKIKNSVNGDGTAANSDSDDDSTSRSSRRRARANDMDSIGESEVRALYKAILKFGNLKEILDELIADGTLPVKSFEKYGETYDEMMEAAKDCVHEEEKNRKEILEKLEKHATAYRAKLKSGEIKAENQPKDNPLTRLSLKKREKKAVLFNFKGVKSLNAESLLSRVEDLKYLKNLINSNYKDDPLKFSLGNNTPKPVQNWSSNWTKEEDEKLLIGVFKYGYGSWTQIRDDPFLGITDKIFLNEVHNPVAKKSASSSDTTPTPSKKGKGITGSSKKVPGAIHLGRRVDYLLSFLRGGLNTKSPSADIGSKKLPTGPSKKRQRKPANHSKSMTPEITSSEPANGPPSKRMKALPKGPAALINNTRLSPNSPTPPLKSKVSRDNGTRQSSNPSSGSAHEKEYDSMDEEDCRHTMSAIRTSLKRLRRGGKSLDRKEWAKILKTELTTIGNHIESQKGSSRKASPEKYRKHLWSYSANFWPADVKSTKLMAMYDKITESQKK

Sequence of Protein translocase subunit SecA (Escherichia coli (strain K12)) (P10408 whole entry): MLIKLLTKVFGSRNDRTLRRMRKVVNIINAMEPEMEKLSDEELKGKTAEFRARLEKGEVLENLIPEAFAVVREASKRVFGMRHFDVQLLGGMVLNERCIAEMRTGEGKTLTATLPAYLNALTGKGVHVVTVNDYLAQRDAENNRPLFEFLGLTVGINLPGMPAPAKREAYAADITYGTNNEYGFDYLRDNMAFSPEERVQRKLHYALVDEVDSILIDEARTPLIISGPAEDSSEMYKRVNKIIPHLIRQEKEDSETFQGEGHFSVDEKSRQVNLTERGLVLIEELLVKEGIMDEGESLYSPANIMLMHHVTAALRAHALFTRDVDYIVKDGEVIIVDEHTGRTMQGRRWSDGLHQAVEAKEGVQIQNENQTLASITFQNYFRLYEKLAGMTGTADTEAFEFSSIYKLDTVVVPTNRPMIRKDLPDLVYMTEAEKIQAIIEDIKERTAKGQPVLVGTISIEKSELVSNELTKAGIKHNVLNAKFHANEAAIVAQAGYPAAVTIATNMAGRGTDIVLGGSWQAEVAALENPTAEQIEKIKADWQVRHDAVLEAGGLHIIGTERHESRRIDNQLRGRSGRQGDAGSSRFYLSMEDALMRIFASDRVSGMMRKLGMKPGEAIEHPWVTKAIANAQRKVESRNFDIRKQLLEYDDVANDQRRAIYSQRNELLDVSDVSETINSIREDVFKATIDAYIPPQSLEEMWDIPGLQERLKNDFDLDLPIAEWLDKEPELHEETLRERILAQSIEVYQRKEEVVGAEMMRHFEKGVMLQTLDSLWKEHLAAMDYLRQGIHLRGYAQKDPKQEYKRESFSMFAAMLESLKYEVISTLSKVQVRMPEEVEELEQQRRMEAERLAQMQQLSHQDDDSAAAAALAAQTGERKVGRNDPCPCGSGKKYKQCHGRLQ
Sequence of Sialic acid-binding Ig-like lectin 9 (Homo sapiens) (Q9Y336 whole entry): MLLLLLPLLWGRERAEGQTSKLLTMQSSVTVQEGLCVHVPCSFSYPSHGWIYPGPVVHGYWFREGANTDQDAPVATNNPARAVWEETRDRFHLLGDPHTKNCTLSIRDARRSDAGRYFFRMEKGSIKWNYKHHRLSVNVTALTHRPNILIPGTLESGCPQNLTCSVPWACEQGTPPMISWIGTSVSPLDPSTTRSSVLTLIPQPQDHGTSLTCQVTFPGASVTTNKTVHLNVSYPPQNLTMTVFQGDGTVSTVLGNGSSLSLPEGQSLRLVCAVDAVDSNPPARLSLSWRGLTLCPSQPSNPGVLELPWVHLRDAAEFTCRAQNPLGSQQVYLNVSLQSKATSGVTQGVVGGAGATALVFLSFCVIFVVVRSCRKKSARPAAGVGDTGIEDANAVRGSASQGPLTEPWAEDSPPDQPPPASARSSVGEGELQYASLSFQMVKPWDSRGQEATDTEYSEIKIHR

Row | Structure (SMILES) | Percent Effect [1] [%] | Percent Effect [2] [%] | Percent Effect [3] [%] | Percent Effect [4] [%] | Percent Effect [5] [%] | Percent Effect [6] [%] | Percent Effect [7] [%] | Percent Effect [8] [%] | Percent Effect [9] [%] | Percent Effect [10] [%] | Percent Effect [11] [%] | Percent Effect [12] [%] | Percent Effect [13] [%]
1 | COc1cc(CNCC(O)c2ccc(F)c(F)c2)cc2c1OCO2 (configuration not stated) | -2.52 | 13.5 | 1.66 | 1.05 | 3.77 | -6.41 | 0.185 | 18.1 | 17.8 | -9.43 | 7.92 | 13.4 | -5.65
2 | CC1=N[C@@]2(CC[C@@H]3CNC[C@@H]32)C(=O)N1CC(C)C | 0.0241 | 13.5 | 7.41 | -8.73 | -11.6 | -6.35 | 7.96 | 11.2 | 30.2 | -6.54 | -1.08 | 0 | -5.25
3 | CC(C)CN1C[C@H]2C[C@H](C(=O)Nc3cccnc3)[C@@H](C1)O2 | -0.904 | 0 | -0.0153 | 7.32 | -2.44 | -7.33 | 2.87 | 15.9 | -8.69 | -15.6 | 1.08 | 15.4 | 2.38
4 | Cc1cccc(CN2C[C@@H]3CCCO[C@@H]3[C@H](NS(C)(=O)=O)C2)n1 | -4.89 | 21.3 | 4.75 | -6.76 | -3.19 | 5.99 | -50.4 | 11.1 | -3.89 | -20.3 | 7.29 | 25 | -7.06
5 | COCC(=O)NC(C)Cc1cccc(Br)c1 (configuration not stated) | -8.66 | 13.2 | -1.17 | -9.62 | 6.28 | 10.3 | -0.383 | 9.19 | 12.7 | -16.5 | 7.35 | 19.5 | -12.4
6 | O=C(c1cccnc1)N1C[C@@H]2CC[C@H](C1)N(Cc1ncc[nH]1)C2 | -1.65 | 16.4 | 2.47 | 9.09 | 6.45 | 5.88 | 5.91 | 11.4 | 7.79 | -0.806 | 7.53 | 15 | -3.77
7 | O[C@@]1(c2ccccn2)CC[C@H]2CN(Cc3cccc(Cl)c3Cl)C[C@H]21 | -3.54 | 1.35 | -0.73 | 14.3 | -0.828 | -3.95 | -1.62 | -0.468 | 25.8 | 23.9 | 2.15 | 6.49 | -8.09
8 | CCNC(=O)NC(=O)CNC1(c2noc(C)n2)CCCCC1 | -8.65 | 15.8 | 0.329 | -3.69 | -6.42 | 6.91 | -5.92 | 8.34 | 6.39 | 4.43 | 3.19 | -7.79 | -19.2
9 | CCn1ccnc1CN1CCCN(C(=O)Cc2ccc(C)nc2)CC1 | -2.41 | 5.2 | 1.82 | 5.72 | 3.18 | 2.45 | 3.16 | 10.4 | -0.845 | 6.49 | -0.952 | 0 | -16.3
